Cav32 inh – inhibitors of human Cav3.2 T-type calcium channel | B-score at 10 µM | Cav3.2-expressing cells, Fluo-4 calcium fluorescence FDSS; stronger effect = lower value | 100,000 tested, 4% active;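 active = single-dose well whose peak fluorescence ratio is a statistical outlier from its plate by either plate-standardised score or position-corrected B-score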
CYP2C9 inhib – inhibitors of human CYP2C9. P11712. CYP2C9 Supersomes, luciferin-H conversion, luminescence. inhibition, % at 5 µM. 96,000 tested, 20% active. AID 777;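 active = blocking of liver enzyme CYP2C9 beyond about 50% at 5 µM, limit read from the data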
CYP2C19 activ – increases human CYP2C19 enzyme activity; P33261; recombinant CYP2C19, luciferin-H EGE luminescence; stronger effect = higher value; 0 = fully inhibited enzyme, 1 = untreated enzyme; activation factor at 5 µM; 96,000 tested, under 10 active; AID 1025;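 active = activation factor of at least 2 at 5 µM in the primary screen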;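 note: 0 = wells with 2.5 mM tranylcypromine and 1 = vehicle-only wells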
CYP2C19 inh – blocks human cytochrome P450 2C19. inhibition, % at 5 µM. CYP2C19 Supersomes, luciferin-H EGE luminescence, 30 min. 96,000 tested, 21% active;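 active = CYP2C19 inhibition above a set limit at 5 µM in the primary screen, cut at about 50% in these data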;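 note: plate controls were negative control wells for no effect and 2.5 mM tranylcypromine positive control for full effect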
CYP2C9 activ – increases human cytochrome P450 2C9 activity. P11712. recombinant CYP2C9, luciferin-H conversion, luminescence; stronger effect = higher value; factor 1 = untreated enzyme, 0 = blocked. activation factor at 5 µM. 96,000 tested, 1.4% active;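 active = activation factor of 2 or more for CYP2C9 at a 5 µM dose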;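 note: 0 = sulfaphenazole-blocked wells and 1 = vehicle-only wells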
* = called active by the depositor; nt = no result given. An excerpt weighted towards active compounds, which were near 27% of everything screened.

SMILES | Cav32 inh | CYP2C9 inhib | CYP2C19 activ | CYP2C19 inh | CYP2C9 activ
COC(=O)c1[nH]c2ccccc2c1NC(=O)C(C)N1CCN(C(=O)c2ccco2)CC1 (stereo not drawn) | 0.73 | 25 | 0.9 | 11 | 0.7
Cc1[nH][nH]c(=O)c1C(c1ccc(-c2ccc(Cl)cc2Cl)o1)c1c(C)[nH][nH]c1=O | -0.44 | 48 | 0.3 | 74* | 0.5
Cc1noc(NS(=O)(=O)c2ccc(NC(=O)CSc3nc4c(cc3C#N)CCCC4)cc2)c1C | -0.14 | 27 | 1.2 | -18 | 0.7
Cc1ccsc1C(=O)OC1CCOC1=O (stereo not drawn) | 1.3 | -127 | 1.1 | -7 | 2.3*
CCOC(=O)C1=C(CC)NC2=C(C(=O)CCC2)C1c1ccc(OC)c(OC)c1 (stereo not drawn) | 0.0044 | 2 | 0.5 | 50* | 1
CCC(C)(C)n1nnnc1C(c1cc2cc(C)ccc2[nH]c1=O)N1CCCC1 (stereo not drawn) | 0.18 | 17 | 1 | 1 | 0.8
O=C(CNS(=O)(=O)c1cccs1)N1CCCC1 | -0.013 | -4 | 0.9 | 10 | 1
O=C(NCCN1CCOCC1)c1ccncc1 | 0.033 | 15 | 0.2 | 81* | 0.9
CCC(C(=O)NC1CCCCC1)n1c(SCc2cccc(F)c2)nc2ccncc21 (stereo not drawn) | -1.2 | nt | nt | nt | nt
C=CCNCc1cccn1-c1ccccc1 | 0.55 | 3 | 0.9 | 8 | 1
CCOC(=O)c1sc(NS(=O)(=O)c2cc(C)ccc2C)nc1C | -3 | 94* | 0.6 | 45 | 0.1
COc1ccc(C(=O)Cc2ccc(OC)c(OC)c2)c(OC)c1 | 2 | 9 | 0 | 99* | 0.9
Cc1ccc(C(=O)CCNc2ccc(Cl)cc2)o1 | -0.91 | 37 | 0.1 | 92* | 0.6
CCCNC(=O)C1CCN(S(=O)(=O)c2ccc(Br)cc2)CC1 | 0.34 | nt | nt | nt | nt
CC(/C=C/c1ccc2c(c1)OCO2)=N\NC(=O)COc1ccccc1C | -0.74 | 11 | 1 | 2 | 0.9
CC(C)C(=O)N(c1ccc2oc(=O)sc2c1)S(=O)(=O)c1cccs1 | -0.0067 | 61* | 0 | 97* | 0.4
Cc1[nH]nc2c1C(c1cccc(O)c1)C1=C(CC(C)(C)CC1=O)N2 (stereo not drawn) | 0.16 | 32 | 1 | -1 | 0.7
O=C(Oc1cccnc1)c1ccc(Cl)c(Cl)c1 | nt | -2 | 1.1 | -10 | 1
O=C(NCc1ccc(N2CCCC2=O)cc1)c1cnccn1 | 0.56 | -2 | 0.8 | 15 | 1
O=C(c1cccc(Cl)c1)N1CCN(c2ccccn2)CC1 | -0.35 | 79* | 0.1 | 90* | 0.2
O=C(CCc1ccccc1)Nc1nc2nc(-c3ccccc3)cc(=O)n2[nH]1 | 0.044 | 24 | 1 | 0 | 0.8
Cc1ccc2c(c1)c1c3n2CCN(C(=O)Cn2c(-c4ccccc4)noc2=O)C3CCC1 (stereo not drawn) | -0.91 | 50* | 0.9 | 9 | 0.5
c1cncc(-c2csc(NCc3ccco3)n2)c1 | 0.22 | 74* | 0.1 | 86* | 0.3
Cc1cc(/C=N/n2cnnc2)c(C)n1-c1ccc(C(=O)O)cc1 | 0.49 | 7 | 1 | -2 | 0.9
CCOC(=O)CN1C(=O)C(C)(C)Oc2ccc(C(=O)Nc3ccccc3OC)cc21 | nt | 32 | 0.2 | 82* | 0.7
SMILES | Cav32 inh | CYP2C9 inhib | CYP2C19 activ | CYP2C19 inh | CYP2C9 activ
O=C1CN(C(=O)c2ccc(Br)o2)C(c2ccccc2)c2cc(Br)ccc2N1 (stereo not drawn) | nt | 100* | 0 | 96* | 0
NC1=C(c2ccc(F)cc2)C(=O)CS1 | 0.43 | 34 | 0.7 | 26 | 0.7
Cc1ccc(Cn2ccc(NC(=O)c3cc4nc5c(c(C(F)(F)F)n4n3)CCc3ccccc3-5)n2)cc1 | -2 | 71* | 0.7 | 27 | 0.3
CC1=C(C(=O)N2CCCCC2)C2(CCC(C)CC2)OC1=O (stereo not drawn) | 0.15 | -1 | 0.5 | 51* | 1
CC1CCC(NC(=O)Cn2c3c(c(-c4ccccc4Cl)cc2=O)CCC3)CC1 (stereo not drawn) | -5.1* | 49 | 0.9 | 7 | 0.5
CC1CCN(S(=O)(=O)c2ccc(S(=O)(=O)N3CCN4CCCC4C3)cc2)CC1 (stereo not drawn) | nt | 12 | 0.9 | 14 | 0.9
O=c1cc(-c2ccccc2)nc2nc(-c3ccco3)[nH]n12 | 0.44 | 52* | 1.1 | -12 | 0.5
COc1ccccc1NS(=O)(=O)c1ccc2c(c1)n(C)c(=O)n2C | 0.58 | 2 | 0.3 | 72* | 1
O=C(O)c1cc(O)c2c(c1)C(=O)c1cc(O)cc(O)c1C2=O | -0.19 | nt | nt | nt | nt
O=S(=O)(c1ccccc1)c1ccc(NCc2ccco2)cc1 | -0.7 | -61 | 0.3 | 67* | 1.6
O=C(NC(Nc1nc2ccccc2s1)(C(F)(F)F)C(F)(F)F)c1ccccc1 | -2.6 | 92* | 0.2 | 76* | 0.1
CC(NC(=O)c1ccccc1Cl)C1COc2ccccc2O1 (stereo not drawn) | 0.85 | nt | nt | nt | nt
O=C(c1cc2ccccc2c(=O)o1)N1CCc2ccccc2C1 | nt | -150 | 0.6 | 44 | 2.5*
COC(=O)[C@@H]1[C@@H](C#N)C2(c3ccccc3-c3ccccc32)N(c2ccc(Cl)cc2)N1C#N | -0.18 | nt | nt | nt | nt
COCCNC(=O)c1c[nH]c2ccc(OC)cc2c1=O | -1.7 | 22 | 1.1 | -8 | 0.8
CCOC(=O)C1CCCN(C(=O)c2ccc(OCC)cc2)C1 (stereo not drawn) | 0.037 | 6 | 0.6 | 38 | 0.9
Cc1ccc(NC(=O)CN2C(=O)C3CCCCN3C(=O)c3ccccc32)cc1 (stereo not drawn) | 0.15 | 13 | 0.9 | 10 | 0.9
COc1cc(O)c(C(CCN2CCCC2)c2cc(OC)c(OC)c(OC)c2)c(OC)c1 (stereo not drawn) | 1.1 | nt | nt | nt | nt
CN(C)c1ccc2c(c1)OC(N)=C(C#N)C2c1cccc(F)c1 (stereo not drawn) | nt | 80* | 0.1 | 92* | 0.2
CC(C)Oc1ccccc1C1Nc2ccccc2C(=O)N1c1ccc2c(c1)OCCO2 (stereo not drawn) | -3 | 96* | 0.1 | 95* | 0
Cc1ccc(S(=O)(=O)N2CCN(C(=O)CSc3nnnn3C)C2)cc1 | 0.059 | -8 | 1 | -4 | 1.1
CN1CCN(c2nc(N3CCN(c4ccccc4)CC3)ncc2F)CC1 | -0.032 | 19 | 0.4 | 62* | 0.8
Cc1cc(NC(=O)CC(CN(C)S(=O)(=O)c2ccccc2)c2ccccc2)no1 (stereo not drawn) | -2.2 | 46 | 0.1 | 88* | 0.5
COc1ccc(S(=O)(=O)N2CC(C)N(S(=O)(=O)c3ccc(OC)cc3)CC2C)cc1 (stereo not drawn) | -1.9 | 0 | 0.7 | 30 | 1
N#CC(c1ccc(Cl)nn1)c1ccc(Cl)cc1Cl (stereo not drawn) | -0.26 | 39 | 0 | 96* | 0.6
CC1=C(C(=O)NCCc2ccc(C)cc2)C2(CCC(C)CC2)OC1=O (stereo not drawn) | 0.093 | nt | nt | nt | nt
CCCCN(CC)CCCNC(=O)CC1Oc2ccccc2NC1=O (stereo not drawn) | 0.11 | -16 | 1 | 1 | 1.2
COC(=O)c1ccc(OCC(=O)c2ccccc2OC)cc1 | -0.28 | 45 | 0.1 | 90* | 0.6

Assay outcomes deposited in PubChem BioAssay by several laboratories.
